{
  "source": "PubChem BioAssay AID372",
  "about": "(MTDP, 2006)",
  "note": "Screen size: about 100,000 compounds; about 770 (0.77%) were called active. The list comes from a sample in which actives are over-represented; it also holds similar structures and randomly drawn compounds. A number with no mark means an inactive call. Cut-off read from the data, not from the text of the source: active = inhibition above about 50%; inactive = the rest.",
  "data": [
    {"molecular_target": "Gag-Pol polyprotein (Human immunodeficiency virus type 1 group M subtype B (isolate HXB2)) (UniProt P04585)", "assay": "RNase H inhibition, HIV 1 Gag Pol polyprotein, FRET biochemical assay, screening (AID 372)", "conditions": "HIV-1 RT RNase H, FRET RNA/DNA substrate fluorescence; at 10 µM; stronger effect = higher value", "values": [
      {"smiles": "CC12CCC3C(CC=C4CC(O)CCC43C)C1C/C(=C\\c1ccc(F)cc1)C2=O", "note": "(stereo unspecified)", "inhibition": "11%"},
      {"smiles": "Cc1cc(-c2ccc(C=C3C(=O)NC(=S)NC3=O)o2)c(C)c([N+](=O)[O-])c1", "inhibition": "27%"},
      {"smiles": "COc1cc(/C=C2\\C(=O)NC(=O)N(c3ccccc3)C2=O)c([N+](=O)[O-])cc1OC", "inhibition": "5%"},
      {"smiles": "COc1ccc(Br)cc1CN1CCN(C(=O)COc2ccc3ccccc3c2)CC1", "inhibition": "42%"},
      {"smiles": "Cc1ccc(C)c(COc2cc(C)cc3oc(=O)c4c(c23)CCC4)c1", "inhibition": "0%"},
      {"smiles": "Cc1cc(-c2ccc(C=C3C(=O)NC(=O)NC3=O)o2)ccc1[N+](=O)[O-]", "inhibition": "67% (active)"},
      {"smiles": "COc1ccc(C=C(C#N)C#N)cc1C", "inhibition": "44%"},
      {"smiles": "Cc1ccccc1CN1CCN(C(=O)COc2ccc3ccccc3c2)CC1", "inhibition": "42%"},
      {"smiles": "O=C1NC(=S)NC(=O)C1=Cc1ccc(OCc2ccc(Br)cc2)cc1", "inhibition": "59% (active)"},
      {"smiles": "O=C(Nc1ccc(Cl)cc1C(=O)c1ccccc1)c1ccc([N+](=O)[O-])cc1", "inhibition": "16%"},
      {"smiles": "O=C1NC(=O)N(c2cccc(Br)c2)C(=O)/C1=C/c1ccco1", "inhibition": "19%"},
      {"smiles": "N#CC(C#N)=Cc1ccc(Cl)cc1Cl", "inhibition": "3%"},
      {"smiles": "CCOc1ccc(C=C2C(=O)NC(=S)NC2=O)cc1", "inhibition": "12%"},
      {"smiles": "CCOC(=O)C1=C(C)OC(N)=C(C(=O)OCCOC)C12C(=O)Nc1ccccc12", "note": "(stereo unspecified)", "inhibition": "0%"},
      {"smiles": "CN1C(=O)NC(=O)/C(=C/c2ccc(-c3cccc([N+](=O)[O-])c3)o2)C1=O", "inhibition": "14%"},
      {"smiles": "CN1C(=O)NC(=O)/C(=C/c2ccc(-c3ccc([N+](=O)[O-])cc3Br)o2)C1=O", "inhibition": "26%"},
      {"smiles": "O=C1NC(=S)NC(=O)C1=Cc1ccc(OCc2cccc(C(=O)O)c2)cc1", "inhibition": "5%"},
      {"smiles": "O=C1NC(=S)N(c2cccc(Br)c2)C(=O)/C1=C/c1ccco1", "inhibition": "98% (active)"},
      {"smiles": "C=CCN1C(=O)NC(=O)/C(=C/c2ccc(O)c(O)c2)C1=O", "inhibition": "60% (active)"},
      {"smiles": "N#CC(C#N)=Cc1ccc(C(F)(F)F)cc1", "inhibition": "1%"},
      {"smiles": "O=c1c2ccccc2nc(-c2ccc(Cl)cc2Cl)n1-c1nccs1", "inhibition": "6%"}
    ]}
  ]
}
